Test [1] is described as follows: Cytotoxicity counterscreen for NFkB agonists and antagonists (AID 624476;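 also: cells exposed to compound for 48 hours; % is scaled to controls: 0 for no effect and ±100 for the full control effect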). (In general: Counterscreens check selectivity or assay interference.)
Test [2] in a line: qHTS Assay for Identification of Small Molecule Agonists for NFkB Signaling Pathway. (AID 624478).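 Also: compounds tested together with TNF alpha at its EC50 of 10 pM; 0% is about no effect.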 In a few lines:
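ME-180 cervical carcinoma, stable NFkB-RE beta-lactamase reporter; 1000 cells/well, overnight attachment; cpd + TNF alpha 10 pM final, 5 h 37 C; LiveBLAzer 2 h RT; FRET 460/530 nm, ex 405 nm.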
In general terms: Quantitative high-throughput screening tests each substance at several concentrations.

The nature of test [3]: Cell Proliferation Assay against the TMD8 Cell Line (AID 651645).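 Also: cells exposed to compound for 48 h before reading.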 Conditions: TMD8 DLBCL cell line proliferation/viability; at 46.1 µM (top of the series). In outline: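 Viability by CellTiter-Glo after 48 h compound exposure of 500 log-phase TMD8 cells per well (RPMI, 5% FBS). Percent activity scaled between DMSO (100%) and 9.2 uM final bortezomib (0%).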
A short description of test [4]: Cell Proliferation Assay against the HBL1 Cell Line (AID 651646).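 Also: cells exposed to compound for 48 h before reading.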 Conditions: HBL1 DLBCL cells; at 46.1 µM (top of the series). In a few lines:
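Luminescent ATP read-out (CellTiter-Glo) after 48 h compound exposure of HBL1 cells at 37 °C; percent activity was scaled between DMSO as 100% and 9.2 uM bortezomib (final) as 0%.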

Test [5] in a line: Cell Proliferation Assay against the TMD8 Cell Line (Caspase readout at 16 hrs) (AID 651712). Also: potency is read from the fitted curve at half-maximal effect. In a few lines: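 Apoptotic response of TMD8 cells was judged from caspase 3/7 activation following a 16 hour compound incubation at 37 °C. Luminescent signal was converted to percent activity, with DMSO set as 0% and 9.2 uM final bortezomib as 100%.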
The nature of test [6]: Cell Proliferation Assay against the TMD8 Cell Line (Caspase readout at 8 hrs) (AID 651713). Also: potency is read from the fitted curve at half-maximal effect. In outline:
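Seed log-phase TMD8 cells, add compound by pin tool, incubate 8 h at 37C under 5% CO2, equilibrate to room temperature, add Caspase-Glo, wait 15 min, read luminescence; percent activity uses DMSO and 9.2 uM bortezomib controls.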

Test [7] is described as follows: qHTS Assay for Identification of Small Molecule Antagonists for NFkB Signaling Pathway. (AID 624479; calls by dose curve;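 also: pathway stimulated with TNF alpha; % is scaled to controls: 0 for no effect and ±100 for the full control effect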).
Test [8] can be described thus: qHTS assay for small molecule agonists of the antioxidant response element (ARE) signaling pathway (AID 651741; active = well fitted activation curve with a large enough effect in the signal ratio; the % refers to the signal ratio; also: potency is read from the fitted curve at half-maximal effect; as to activation: % of control where 0% means no effect). In outline:
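Quantitative HTS in HepG2 cells stably expressing an ARE-beta-lactamase reporter; 16 h compound exposure at 37 C, followed by 2 h room-temperature incubation with LiveBLAzer B/G FRET substrate and fluorescence measurement.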

Test [9] is described as follows: qHTS assay for small molecule activators of the nuclear factor-kappa B (NF-kB) signaling pathway (AID 651749; active = well fitted activation curve with a large enough effect in the signal ratio; the % refers to the signal ratio; also: % of control where 0% means no effect). As to conditions: NF-kB-bla ME-180 cells, beta-lactamase FRET ratio, 16 h; stronger effect = higher value. In a few lines: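 Readout: beta-lactamase reporter driven by an NF-kB response element, detected fluorescently as loss of FRET. Cells were the ME-180 line, treated 16 hr at 37C with pin-transferred compound.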

For test [10], the target named is Tumor necrosis factor (Homo sapiens) (UniProt P01375). Description: qHTS assay to identify small molecules that stimulate Tumor Necrosis Factor-alpha (TNF-alpha) secretion (AID 651757; active = well fitted curve in the direction sought with a large enough effect in the signal ratio; the % refers to the signal ratio; also: 0% is about no effect). In a few lines:
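Read-out is HTRF, a TR-FRET sandwich of cryptate- and XL665-labeled anti-TNF-alpha antibodies detecting cytokine secreted by THP-1 cells. Cells had been incubated with test compounds at 37 C for 17 hrs beforehand.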

A short description of test [11]: HTS Assay for Allosteric Antagonists of the Human D2 Dopamine Receptor: Hit Validation in HTRF (AID 624455).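 Also: stable D1 dopamine receptor cell line scored for blocking the D1 response; % is scaled to controls: 0 for no effect and ±100 for the full control effect.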 In a few lines:
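First, antagonism was screened by calcium flux in a force-coupled, inducible Hek293 Trex D2 line challenged with EC80 dopamine. Hits then went into an HTRF assay in cells stably expressing D1, testing inhibition of the D1 response.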
For orientation: TR-FRET usually uses a lanthanide donor and a delayed reading to cut background.

Test [12] in a line: qHTS of Trypanosoma Brucei Inhibitors: LOPAC Validation (AID 624147). Also: 0% is about no effect. In a few lines: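 Quantitative HTS: titrated library compounds versus trypanosomal pyruvate kinase in TEA buffer (pH 7.2) containing KCl, MgCl2, BSA and Tween-20. Reactions were initiated with ADP, 130 uM final. Kinase-Glo Plus luminescence was read after 45 min at RT.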
The nature of test [13]: qHTS assay for small molecule activators of the p53 signaling pathway (AID 651743; active = well fitted activation curve with a large enough effect in the signal ratio, not every such curve was filed as active; the % refers to the signal ratio; also: % of control where 0% means no effect). Conditions: HCT-116 p53RE-bla, beta-lactamase FRET ratio, 16 h; activation: stronger effect = higher value. In a few lines:
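Read-out is fluorescence intensity from the LiveBLAzer B/G FRET substrate, added for 2 hours at room temperature after HCT-116 p53RE-bla cells had been incubated with compounds for 16 hours at 37 C.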

Test [14] in a line: S16 Schwann cell PMP22 intronic element beta-lactamase assay (AID 624044; calls by dose curve;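 also: 0% = DMSO and -100% = potassium clavulanate positive control; nearly all actives have a fitted effect of over 15% in size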). In a few lines:
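Rat S16 Schwann cells with beta-Lac driven by a PMP22 intronic element, compound-treated 24 h at 37 °C. LiveBLAzer FRET B/G read: 460 nm normalized to potassium clavulanate vs DMSO; 535 nm FRET as viability; concentration-effect curves classified.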

Test [15] can be described thus: qHTS assay for small molecule disruptors of the mitochondrial membrane potential - 1 hr assay (AID 651754; calls by dose curve; also: potency is read from the fitted curve at half-maximal effect; nearly all actives have a fitted effect of over 35% in size). In outline:
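HepG2, 2,000 cells/well, overnight attachment; cpd or DMSO 1 hr, 37C/5% CO2; Mito-MPS dye 30 min, 37C; fluorescence monomer (490/535) and aggregate (540/590).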

A short description of test [16]: qHTS assay for small molecule disruptors of the mitochondrial membrane potential - 5 hr assay (AID 651755; calls by dose curve; also: potency is read from the fitted curve at half-maximal effect; nearly all actives have a fitted effect of over 40% in size). In outline: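 HepG2, 2,000 cells/well, overnight attach; cpd or DMSO 5 hr, 37C/5% CO2; Mito-MPS 30 min 37C; fluor 490/535 + 540/590 nm.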
For test [17], the target named is Glucagon-like peptide 1 receptor (Homo sapiens) (UniProt P43220). Put plainly: qHTS of GLP-1 Receptor Agonists: LOPAC Validation (AID 624148).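 Also: luminescence from a luciferase reporter switched on by cAMP; 0% is about no effect; higher luminescence signal means agonism.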 In outline: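 Agonism scored as increased luciferase luminescence driven by cAMP in HEK293 clones carrying GLP-1R. Cells settled 12 hours, received compound for 4-6 hr at 37 deg C, 5% CO2, and were read after 12 min detection reagent at RT.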
Glucagon-like peptide 1 receptor (Homo sapiens), sequence (P43220 whole entry, looked up): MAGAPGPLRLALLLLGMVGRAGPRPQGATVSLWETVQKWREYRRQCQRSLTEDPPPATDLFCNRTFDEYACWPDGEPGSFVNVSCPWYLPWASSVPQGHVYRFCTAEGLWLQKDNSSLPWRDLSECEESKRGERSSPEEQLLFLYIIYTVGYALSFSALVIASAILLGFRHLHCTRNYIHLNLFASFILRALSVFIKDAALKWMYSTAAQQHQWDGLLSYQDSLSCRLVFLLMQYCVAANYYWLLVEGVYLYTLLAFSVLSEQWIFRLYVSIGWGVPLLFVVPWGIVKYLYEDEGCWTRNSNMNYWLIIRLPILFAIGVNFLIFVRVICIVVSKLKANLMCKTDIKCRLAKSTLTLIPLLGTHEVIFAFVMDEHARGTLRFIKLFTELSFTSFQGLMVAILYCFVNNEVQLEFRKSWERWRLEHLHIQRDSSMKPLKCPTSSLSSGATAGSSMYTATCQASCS

Test [18] in a line: qHTS of Nrf2 Activators: LOPAC Validation (AID 624149). Also: 0% is about no effect. In a few lines:
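Luminescence read-out of ARE-luciferase activation: AREc32_Fluc cells treated with compounds for 24 hr at 37 deg C, then lysed with Steady-Glo for 30 min at room temperature before reading.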

Where “and” joins values, the source holds several entries; their conditions need not be identical. Equal values may be shown once. Records with an inconclusive call do not appear. Calls of active or inactive are those of the source. Unless noted, calls follow the shape of the dose curve; as a rule, active = well fitted curve in the direction sought with a large enough effect; inconclusive = small, poorly fitted or top-dose-only effect, or another doubt; inactive = no such curve, though single readings can be large; an effect the other way counts as inactive or inconclusive.

Tumor necrosis factor (Homo sapiens), sequence (P01375 whole entry, looked up): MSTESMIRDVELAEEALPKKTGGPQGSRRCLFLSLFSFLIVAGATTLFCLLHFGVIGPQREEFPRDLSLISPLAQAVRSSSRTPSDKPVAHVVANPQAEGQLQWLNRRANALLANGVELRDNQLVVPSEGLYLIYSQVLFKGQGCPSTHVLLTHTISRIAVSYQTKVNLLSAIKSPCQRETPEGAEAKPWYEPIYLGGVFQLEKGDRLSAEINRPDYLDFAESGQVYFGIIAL

With `CCCCC/C=C\C/C=C\C/C=C\C/C=C\CCCC(=O)NC1CC1`, the Potency result in [1], in test [5] and in test [6] was “inactive” throughout. Also, the outcome in test [2] was inactive. The viability (% of control) in test [3] stood at 86.9%. In addition, in [4], the viability, percent of control came to 109%.

For `CNC(=O)N1N=C(c2ccc(N)cc2)c2cc3c(cc2CC1C)OCO3` (configuration not stated), the Potency result in test [1], in test [7] and in test [6] was “inactive” in each case. In test [2], the outcome was inactive. Besides, in test [3], the viability (% of control) came out at 5.8%. In [4], the viability, percent of control was 20%. Besides, in [5], the Potency was 18.7 µM (active).

On to `Cc1cc(SCc2sc(-c3ccc(C(F)(F)F)c(F)c3)nc2C)ccc1OCC(=O)O`, for which, in [2], the molecule was called inactive. The viability (% of control) in [3] worked out at 80.8%. Moreover, the viability, percent of control in test [4] is 93.2%. In addition, the Potency entry in test [6] was “inactive”. Also, the Potency in test [8] was 68.6 µM (active). Moreover, the activation in test [9] was -3.79% (inactive).

In the case of `Clc1ccc(COC(Cn2ccnc2)c2ccc(Cl)cc2Cl)cc1` (configuration not stated), in [10], the molecule was classed as inactive.

Take `C[C@@H]1[C@@H](C(=O)C[C@H]2O[C@@H]3O[C@]4(C)CC[C@@H]5[C@H](C)CC[C@@H]([C@H]2C)[C@@]35OO4)O[C@@H]2O[C@]3(C)CC[C@H]4[C@H](C)CC[C@@H]1[C@@]24OO3`: the Potency entry in test [1], in [7] and in test [6] was “inactive” each time. Moreover, in [2], the call was inactive. In [3], the viability (% of control) worked out at 6.12%. Further, in [4], the viability, percent of control stood at 21.3%.

In the case of `CC[N+](C)(C)c1cccc(O)c1`, in [11], the Potency entry is “inactive”.

Consider `C[C@]12CCC(=O)C(O)=C1CC[C@@H]1[C@@H]2CC[C@]2(C)C(=O)CC[C@@H]12`, for which the call in test [12] was inactive. Also, in test [3], the viability (% of control) was determined as 87.8%. The viability, percent of control in test [4] is 87.5%. Besides, the Potency result in test [5], in test [6] and in test [8] was “inactive” each time. For the same molecule, the activation in test [13] was -6.6% (inactive); in test [9], 2.01% (inactive).

With `COC1(CS(=O)c2ccccc2)CCN(CCc2c[nH]c3ccc(F)cc23)CC1` (configuration not stated), the Potency entry in test [1], in test [7], in test [5] and in [6] was “inactive” each time. Also, the molecule was classed as inactive in test [2]. Also, in test [3], the viability (% of control) stood at 79.9%. Further, the viability, percent of control in test [4] was found to be 108%.

For the molecule `CC(C)n1c(C=C[C@H](O)C[C@H](O)CC(=O)O)c(-c2ccc(F)cc2)c2ccccc21`, the viability (% of control) in [3] stood at 83.4%. Further, the viability, percent of control in test [4] worked out at 74.8%.

Take `CS(=O)c1ccc(-c2nc(-c3ccc(F)cc3)c(-c3ccncc3)[nH]2)cc1` (configuration not stated): the viability (% of control) in test [3] was determined as 92.2%. Also, the viability, percent of control in test [4] was 100%.

On to `CNC(=O)c1ccc(N2C(=S)N(c3ccc(C#N)c(C(F)(F)F)c3)C(=O)C23CCC3)cc1F`, for which the Potency result in test [1], in test [7] and in test [6] was “inactive” throughout. Besides, the molecule was called inactive in [2]. In addition, in test [3], the viability (% of control) amounted to 71.2%. Further, the viability, percent of control in [4] turned out to be 77.6%.

On to `COc1ccc(C(=O)c2c(C)n(CCN3CCOCC3)c3ccccc23)cc1`, for which the Potency entry in test [14], in [1] and in test [7] was “inactive” each time. Moreover, in [2], the outcome was inactive. For the same molecule, in test [3], the viability (% of control) came out at 18.8%. The viability, percent of control in test [4] stood at 50.4%. The results for the Potency in [5] and in [6] were 20.9 µM (active) and 26.4 µM (active), respectively.

Take `CC(C)C(=O)Nc1ccc([N+](=O)[O-])c(C(F)(F)F)c1`: the Potency is 61.1 µM (active) and 66.8 µM (active) in test [8]; 42.2 µM (active) in test [15]; 42.2 µM (active) in test [16].

With `C[C@@H]1O[C@@H](O[C@H]2C[C@@H](O)[C@]3(CO)[C@H]4[C@H](O)C[C@]5(C)[C@@H](C6=CC(=O)OC6)CC[C@]5(O)[C@@H]4CC[C@]3(O)C2)[C@H](O)[C@H](O)[C@H]1O`, the molecule was called inactive in test [12], in test [17] and in [18]. Moreover, the Potency result in test [11] is “inactive”.

The record behind these values is PubChem BioAssay (NCATS).
